# The source made the active and inactive calls.
# How the values were obtained:
# [1] = E. coli DRC41 culture turbidity changes, primary screen, E. coli filamentation inducer project, strain DRC41, OD650, 48 h (AID 1152);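 further: E. coli MC1000 strain DRC41 lacking acrAB efflux pump and sulA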; conditions: E. coli DRC41 (acrAB sulA), higher = more signal, called active from +8 up or from −8 down
# [2] = small-molecule binders of probe aLefty1, primary screen, biochemical, small-molecule microarray, 635/667 nm fluorescence (AID 1153); conditions: higher = more signal;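 further: score merges spot fluorescence with signal-to-noise ratio from the scanned slide images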
# [3] = PSAC antagonists in infected red cells, primary screen, cell-based, P. falciparum Indochina, OD700, 1 h (AID 1154); conditions: P. falciparum Indochina infected RBC osmotic lysis, higher = more signal, called active from +8 up or from −8 down
# [4] = PSAC antagonists in infected red cells, primary screen, cell-based, P. falciparum Indochina, OD700, 2 h (AID 1155);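 further: lysis reports solute entry through the parasite surface anion channel PSAC; channel blockers reduce lysis of infected cells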; conditions: P. falciparum Indochina infected erythrocytes, osmotic lysis OD700; higher = more signal, called active from +8 up or from −8 down
# [5] = osmotic lysis modulators in infected erythrocytes, primary screen, PSAC antagonist project, cell-based, P. falciparum Indochina, OD700, 3 h (AID 1156); conditions: higher = more signal, called active from +8 up or from −8 down
# [6] = PSAC antagonists in infected red cells, primary screen, cell-based, P. falciparum Indochina, OD700, 18 h (AID 1157); conditions: P. falciparum Indochina infected erythrocytes, osmotic lysis OD700, 18 h; higher = more signal, called active from +8 up or from −8 down
# [7] = modulators of S6 phosphorylation in cells, primary screen, cell-based, A549, cytoblot, luminescence, serum-stimulated (AID 1158); conditions: A549 phospho-S6 cytoblot, 5 h, higher = more signal;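 further: serum-stimulated A549 lung adenocarcinoma cells; signal is phosphorylated S6 detected by cytoblot immunostaining with HRP secondary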
# [8] = molecular target: NADPH oxidase 2 (Homo sapiens) (UniProt P04839); test: NOX2-dependent H2O2 signal modulators, primary screen, NOX inhibitor project, cell-based, HEK293-NOX2, PMA-stimulated, Amplex Red fluorescence (AID 1159); conditions: 45 min, higher = more signal, called active from +8 up or from −8 down; further: test concentration not given here
# NADPH oxidase 2 (Homo sapiens), sequence (P04839 whole entry, looked up): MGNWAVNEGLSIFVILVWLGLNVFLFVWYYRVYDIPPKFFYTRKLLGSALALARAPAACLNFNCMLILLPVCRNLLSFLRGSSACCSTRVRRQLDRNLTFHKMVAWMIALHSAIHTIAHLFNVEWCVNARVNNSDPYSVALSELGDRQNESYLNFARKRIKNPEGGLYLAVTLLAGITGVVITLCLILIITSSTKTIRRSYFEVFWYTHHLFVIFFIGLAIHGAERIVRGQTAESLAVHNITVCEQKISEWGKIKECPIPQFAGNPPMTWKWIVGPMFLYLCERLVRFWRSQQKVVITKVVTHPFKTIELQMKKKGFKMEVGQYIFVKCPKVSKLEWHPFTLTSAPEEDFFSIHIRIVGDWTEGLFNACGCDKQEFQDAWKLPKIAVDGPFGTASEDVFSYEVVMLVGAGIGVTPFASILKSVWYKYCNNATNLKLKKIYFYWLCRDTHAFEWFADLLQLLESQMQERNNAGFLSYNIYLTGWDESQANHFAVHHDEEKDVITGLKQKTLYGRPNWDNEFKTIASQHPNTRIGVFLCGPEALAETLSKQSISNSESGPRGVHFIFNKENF
# [9] = molecular target: NADPH oxidase 4 (Homo sapiens) (UniProt Q9NPH5); test: NOX4-dependent H2O2 signal modulators, primary screen, NOX inhibitor project, cell-based, HEK293-NOX4, tetracycline-induced, Amplex Red fluorescence (AID 1160); conditions: 45 min, higher = more signal, called active from +8 up or from −8 down
# NADPH oxidase 4 (Homo sapiens), sequence (Q9NPH5 whole entry, looked up): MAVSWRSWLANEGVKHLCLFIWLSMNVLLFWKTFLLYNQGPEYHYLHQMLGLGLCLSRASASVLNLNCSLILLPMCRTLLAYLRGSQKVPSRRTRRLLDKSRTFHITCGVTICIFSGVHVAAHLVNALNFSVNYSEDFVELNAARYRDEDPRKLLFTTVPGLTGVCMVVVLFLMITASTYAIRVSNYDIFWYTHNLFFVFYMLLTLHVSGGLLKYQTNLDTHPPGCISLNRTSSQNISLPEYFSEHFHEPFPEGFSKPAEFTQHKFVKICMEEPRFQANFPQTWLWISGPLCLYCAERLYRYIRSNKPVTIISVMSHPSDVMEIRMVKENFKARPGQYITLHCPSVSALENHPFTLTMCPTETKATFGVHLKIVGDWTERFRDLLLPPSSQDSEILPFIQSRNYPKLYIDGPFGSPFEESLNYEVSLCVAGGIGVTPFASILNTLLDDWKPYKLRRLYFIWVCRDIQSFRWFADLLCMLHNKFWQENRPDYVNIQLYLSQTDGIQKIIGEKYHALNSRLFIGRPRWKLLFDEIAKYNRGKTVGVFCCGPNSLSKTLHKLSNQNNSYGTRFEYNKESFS
# [10] = molecular target: NADPH oxidase 5 (Homo sapiens) (UniProt Q96PH1); test: NOX5-dependent H2O2 signal modulators, primary screen, NOX inhibitor project, cell-based, HEK293-NOX5, Amplex Red fluorescence (AID 1161); conditions: HEK293-NOX5, ionomycin, 45 min, higher = more signal
# NADPH oxidase 5 (Homo sapiens), sequence (Q96PH1 whole entry, looked up): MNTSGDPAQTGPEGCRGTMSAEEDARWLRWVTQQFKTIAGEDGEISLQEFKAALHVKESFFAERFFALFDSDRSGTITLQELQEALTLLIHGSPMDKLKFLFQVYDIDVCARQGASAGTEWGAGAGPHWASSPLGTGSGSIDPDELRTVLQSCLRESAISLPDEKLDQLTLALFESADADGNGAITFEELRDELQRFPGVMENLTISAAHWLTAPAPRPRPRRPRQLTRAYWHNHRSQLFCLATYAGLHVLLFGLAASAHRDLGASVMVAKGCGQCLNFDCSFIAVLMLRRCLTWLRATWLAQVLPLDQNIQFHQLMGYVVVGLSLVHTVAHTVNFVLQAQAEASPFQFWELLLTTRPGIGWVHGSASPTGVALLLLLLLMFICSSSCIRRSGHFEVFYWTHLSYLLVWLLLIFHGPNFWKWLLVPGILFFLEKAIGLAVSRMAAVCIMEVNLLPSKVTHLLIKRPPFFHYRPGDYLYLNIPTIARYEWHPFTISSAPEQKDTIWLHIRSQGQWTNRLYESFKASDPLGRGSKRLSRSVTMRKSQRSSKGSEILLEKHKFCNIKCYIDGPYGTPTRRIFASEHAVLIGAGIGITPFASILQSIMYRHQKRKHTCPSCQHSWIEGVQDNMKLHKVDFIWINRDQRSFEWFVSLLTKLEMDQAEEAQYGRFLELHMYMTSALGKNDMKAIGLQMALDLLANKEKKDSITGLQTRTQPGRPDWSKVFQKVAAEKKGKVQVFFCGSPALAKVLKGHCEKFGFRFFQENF
# [11] = A549 cell viability effects, profiling panel, calcein-AM fluorescence, 48 h, basal (AID 1162); conditions: higher = more signal; further: test concentration not given here
# [12] = adipocyte viability effects, profiling panel, cell-based, 3T3-L1 adipocytes, calcein-AM fluorescence, 48 h, basal (AID 1163); conditions: 3T3-L1 adipocytes viability, higher = more signal; further: test concentration not given here
# [13] = HepG2 cell viability effects, profiling panel, calcein-AM fluorescence, 48 h, basal (AID 1164); conditions: higher = more signal; further: test concentration not given here
# [14] = MM1S cell viability effects, profiling panel, calcein-AM fluorescence, 48 h, basal (AID 1165); conditions: higher = more signal;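 further: viability of MM1S multiple myeloma cells under basal unstimulated conditions; test concentration not given here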
# [15] = basal RPMI8226 viability, no added stimulus, profiling panel, cell-based, calcein-AM fluorescence, 48 h, PK04 Diversity Set (AID 1166); conditions: RPMI8226 myeloma viability, higher = more signal;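 further: cells grown under basal conditions without added stimulus; test concentration not given here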
# [16] = basal HepG2 mitochondrial membrane potential changes, profiling panel, cell-based, JC-1 fluorescence, 24 h, 100 nL compound (AID 1167); conditions: higher = more signal; further: test concentration not given here
# [17] = basal 3T3-L1 adipocyte mitochondrial potential changes, profiling panel, cell-based, JC-1 fluorescence, 3T3-L1 adipocytes, 24 h, 100 nL compound (AID 1168); conditions: JC-1 mitochondrial fluorescence, higher = more signal, called active from +8 up or from −8 down; further: test concentration not given here
# [18] = basal RPMI8226 mitochondrial membrane potential changes, profiling panel, cell-based, JC-1 fluorescence, 24 h, 100 nL compound (AID 1169); conditions: RPMI8226 myeloma, JC-1 mitochondrial potential fluorescence, higher = more signal; further: test concentration not given here
# [19] = basal MM1S mitochondrial membrane potential changes, profiling panel, cell-based, JC-1 fluorescence, 24 h, 100 nL compound (AID 1170); conditions: higher = more signal; further: test concentration not given here
# [20] = A549 lung cancer cell viability effects, profiling panel, resazurin fluorescence, 24 h, PK04 Diversity Set (AID 1171); conditions: higher = more signal, called active from +8 up or from −8 down; further: test concentration not given here
Structure (SMILES),z-score [1],composite z-score [2],z-score [3],z-score [4],z-score [5],z-score [6],z-score [7],z-score [8],z-score [9],z-score [10],z-score [11],z-score [12],z-score [13],z-score [14],z-score [15],z-score [16],z-score [17],z-score [18],z-score [19],z-score [20]
CC(C)N1C(=O)c2ccccc2[C@](C)(C(=O)NCc2ccccc2)[C@@H]1c1ccc(CO)cc1,-0.884 (inactive),-0.101,1.53 (inactive),0.349 (inactive),0.24 (inactive),0.645 (inactive),0.0331,-0.291 (inactive),-0.0216 (inactive),-0.54,0.82,0.48,-0.699,-0.656,-0.0073,-0.265,-0.426 (inactive),-0.833,-0.472,-0.0838 (inactive)
COC(=O)[C@@]1(Cc2ccc(F)cc2)[C@H]2c3cc(C(=O)N(C)C)n(Cc4nc5ccccc5[nH]4)c3C[C@H]2CN1C(=O)c1ccccc1,-0.827 (inactive),-0.0297,20.5 (active),3.05 (inactive),1.13 (inactive),0.91 (inactive),-0.377,-0.0764 (inactive),0.32 (inactive),-2.06,-0.788,-0.0882,-0.49,-1.09,-0.184,-0.0736,-0.156 (inactive),-0.207,-2.16,0.406 (inactive)
CCC(CC)C(O)C1C=CC2C(=O)N(C)C(=O)C2N1Nc1ccccc1 (stereo not given),-0.39 (inactive),0.173,1.11 (inactive),1.09 (inactive),0.0973 (inactive),0.951 (inactive),-0.835,-1.73 (inactive),-3.49 (inactive),-3.77,0.095,-1.07,0.597,-0.299,-0.469,-0.843,-0.83 (inactive),-0.802,0.0765,0.78 (inactive)
CN1C(=O)C2C=CC(C(O)c3ccc(I)cc3)N(N3CCCCC3)C2C1=O (stereo not given),-2.04 (inactive),0.699,4.08 (inactive),0.399 (inactive),1.33 (inactive),0.701 (inactive),-1.04,-0.229 (inactive),-2.14 (inactive),-1.63,-0.481,-0.111,-0.619,-3.7,-0.955,-0.62,-0.435 (inactive),-0.484,-0.624,-0.799 (inactive)
COc1ccc(NN2C(C(O)c3ccc([N+](=O)[O-])cc3)C=CC3C(=O)N(C4CCCCC4)C(=O)C32)cc1 (stereo not given),-0.256 (inactive),0.3,7.78 (inactive),1.11 (inactive),-0.187 (inactive),0.708 (inactive),-0.126,-1.03 (inactive),-2.3 (inactive),-0.48,0.0649,-1.33,0.52,0.538,-0.465,-0.0181,0.369 (inactive),0.919,-1.71,1.01 (inactive)
C=CC[C@]1(C(=O)NCCCOC)N=C(c2ccc(OCCCO)cc2)O[C@H]1c1ccccc1N=[N+]=[N-],0.239 (inactive),0.479,33.6 (active),32.2 (active),3.35 (inactive),8.48 (active),-0.403,-1.06 (inactive),1.33 (inactive),-0.678,-0.707,0.346,0.0592,-1.78,-1.47,0.111,1.06 (inactive),-0.68,-0.114,0.393 (inactive)
CN(C)C(=O)[C@]1(Cc2ccccc2CN=[N+]=[N-])N=C(c2ccc(OCCCO)cc2)O[C@@H]1c1ccccc1CN=[N+]=[N-],-0.214 (inactive),0.425,26.8 (active),13.4 (active),2.66 (inactive),-0.0196 (inactive),1.18,-3.36 (inactive),-1.6 (inactive),-1.78,-0.999,1.59,0.309,-2.26,-4.24,0.644,-0.735 (inactive),-1.13,-0.0198,0.113 (inactive)
C=CCNC(=O)[C@@H]1[C@H]2C(=O)O[C@H](c3ccccc3)[C@H](c3ccccc3)N2[C@H](c2ccccc2OCCO)[C@@]12C(=O)N(C(=O)OCCOC)c1ccc(C#CCNC(N)=O)cc12,-0.302 (inactive),0.395,3.09 (inactive),0.483 (inactive),1.3 (inactive),0.466 (inactive),0.425,1.77 (inactive),1.54 (inactive),-0.131,0.843,0.595,0.886,0.765,0.425,0.766,0.586 (inactive),0.159,-0.341,-0.768 (inactive)
COc1ccc([C@H]2C[C@H]3C(Br)=C[C@@H]2C(=O)[C@]32CO2)cc1,0.834 (inactive),-0.294,1.27 (inactive),0.581 (inactive),1.23 (inactive),0.207 (inactive),-0.288,-0.0817 (inactive),0.106 (inactive),-0.837,0.321,0.0531,-0.193,-2.75,-1.55,-0.262,0.558 (inactive),-0.556,-0.914,0.217 (inactive)
[N-]=[N+]=NCc1ccccc1[C@@H]1OC(c2ccc(OCCCO)cc2)=N[C@]1(Cc1ccccc1N=[N+]=[N-])C(=O)N1CCOCC1,-0.66 (inactive),0.628,16.9 (active),3.7 (inactive),1.17 (inactive),1.01 (inactive),0.37,-1.31 (inactive),1.23 (inactive),1.4,0.328,-0.259,-0.761,-1.48,-2.62,-0.516,-1.06 (inactive),-1.02,-1.42,-0.867 (inactive)
O=C1OCCC=C[C@H]2OC34C=CCN(CCN5CCOCC5)C(=O)[C@H]3N(CCCCCCO)C(=O)[C@@H]4C12 (stereo not given in full),0.36 (inactive),-0.286,0.683 (inactive),0.539 (inactive),0.835 (inactive),0.353 (inactive),-0.156,0.658 (inactive),-0.289 (inactive),1.67,0.758,-3.63,0.821,1.32,0.477,1.07,-0.347 (inactive),0.0953,0.341,0.459 (inactive)
CCCC[C@@H]1C[C@H]1[C@@H](NC(=O)c1ccco1)c1ccc(Cl)cc1,-1.54 (inactive),0.485,4.34 (inactive),0.904 (inactive),0.365 (inactive),0.74 (inactive),-0.321,-1.72 (inactive),-2.56 (inactive),0.0234,-2.3,-0.679,-0.746,-1.95,-2.24,2.38,-0.732 (inactive),-0.318,-1.37,0.473 (inactive)
CCOC(=O)C=Cc1cc([N+](=O)[O-])ccc1O,-1.72 (inactive),-0.104,26 (active),11.8 (active),2.13 (inactive),-0.816 (inactive),2.41,-4.11 (inactive),-2.98 (inactive),-3.76,-0.563,1.39,-1.27,0.112,-2.29,-1.91,0.428 (inactive),-0.403,-0.889,0.384 (inactive)
CO[C@H]1O[C@H](CO)[C@@H](OC(=O)Nc2ccc(Br)cc2)[C@H](OC(=O)c2cc3ccccc3[nH]2)[C@H]1OC(=O)c1cc2ccccc2[nH]1,1.99 (inactive),0.12,1.39 (inactive),-1.16 (inactive),-0.368 (inactive),-0.464 (inactive),1.16,-2.75 (inactive),-0.642 (inactive),-2.04,-2.49,0.266,-2.58,-3.23,-3.2,-2.38,2.37 (inactive),-0.589,-0.634,-5.8 (inactive)
COC(=O)[C@@]1(Cc2ccc(OC)cc2)[C@H]2c3cc(C(=O)N4CCCC4)n(Cc4ccccc4)c3C[C@H]2CN1C(=O)c1ccccc1,-1.49 (inactive),2.19,2.81 (inactive),0.496 (inactive),0.748 (inactive),0.69 (inactive),-0.378,-0.0412 (inactive),-0.857 (inactive),-3.04,-0.549,0.39,-0.331,-1.63,-2.12,2.44,-1.07 (inactive),-0.933,-1.3,-2.5 (inactive)
CC(CO)N1C(=O)[C@@H]2C3C(=O)OCCC/C=C\[C@H]3OC23C=CCN(c2ccc4ccccc4c2)C(=O)[C@@H]13 (stereo not given in full),0.453 (inactive),-0.147,1.07 (inactive),0.0843 (inactive),1.87 (inactive),0.011 (inactive),-0.13,1.03 (inactive),-0.0122 (inactive),1.97,0.149,-0.0935,1.14,1.74,0.931,0.811,-0.373 (inactive),-0.713,-0.832,0.315 (inactive)
[N-]=[N+]=Nc1ccccc1C[C@]1(C(N)=O)N=C(c2ccc(OCCCO)cc2)O[C@H]1c1ccccc1,-0.444 (inactive),0.228,19.8 (active),3.47 (inactive),1.84 (inactive),0.936 (inactive),0.176,0.631 (inactive),0.247 (inactive),-1.32,0.0914,0.124,-0.0857,-1.9,-0.495,-0.543,-0.387 (inactive),-0.265,-0.0874,0.453 (inactive)
CN1C(=O)[C@]2(Cc3ccccc3)N=C(c3ccc(OCCCO)cc3)O[C@@H]2c2ccccc21,-0.105 (inactive),-0.157,33.7 (active),32.4 (active),2.34 (inactive),3.54 (inactive),0.435,-2.02 (inactive),-0.608 (inactive),-1.93,-1.55,1.71,-1.68,-1.76,-4.34,0.288,0.686 (inactive),-1.16,-0.976,-1.81 (inactive)

# — PubChem BioAssay
